# Results: PubChem BioAssay (NCATS)
# Several values for one entry are separate records, joined by “and”; a condition that tells them apart may be missing. Equal entries are not always repeated. Results filed as inconclusive are left out. Where a call stands in place of a potency, no number is given. Activity calls are given as the source filed them. Unless noted, the call rests on the fitted dose curve; in most records, active means well fitted curve in the direction sought with a large enough effect; inconclusive means small, poorly fitted or top-dose-only effect, or another doubt; inactive means no such curve, though single readings can be large; an effect the other way counts as inactive or inconclusive.
# Assays:
# [1] = biological target: Cytochrome P450 2D6 (Homo sapiens) (UniProt P10635); assay: Cytochrome P450 family 2 subfamily D member 6 (CYP2D6) small molecule antagonists: luciferase biochemical (cell-free) qHTS assay (AID 1645840; active means well fitted curve in the direction sought with a large enough effect in the repeat runs; an effect the other way counts as inactive or inconclusive; further: nearly all actives have a fitted effect of over 55% in size; further: potency means the concentration at half of the fitted maximal effect; on activity change, negative = inhibition: series mostly up to about 57 µM)
# Chain of Cytochrome P450 2D6 (Homo sapiens) (P10635 whole entry, looked up): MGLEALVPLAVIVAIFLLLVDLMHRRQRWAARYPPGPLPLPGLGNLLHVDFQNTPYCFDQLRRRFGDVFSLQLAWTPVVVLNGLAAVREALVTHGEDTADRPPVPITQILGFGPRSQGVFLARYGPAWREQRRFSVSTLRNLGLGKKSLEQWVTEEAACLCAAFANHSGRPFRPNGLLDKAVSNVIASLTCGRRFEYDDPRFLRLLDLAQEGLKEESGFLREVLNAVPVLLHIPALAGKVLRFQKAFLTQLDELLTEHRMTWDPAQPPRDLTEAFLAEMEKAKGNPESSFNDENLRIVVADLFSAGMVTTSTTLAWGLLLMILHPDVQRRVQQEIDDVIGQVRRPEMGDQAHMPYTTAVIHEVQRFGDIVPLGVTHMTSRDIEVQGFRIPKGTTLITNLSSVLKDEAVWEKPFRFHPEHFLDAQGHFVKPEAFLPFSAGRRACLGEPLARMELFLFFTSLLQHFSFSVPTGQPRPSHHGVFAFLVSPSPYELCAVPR
# Method in brief: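 P450-Glo luminescent screen: recombinant CYP2D6 enzyme–proluciferin substrate mix preincubated with compound 10 min at room temperature, then NADPH regeneration added for 1 h at room temperature. Detection reagent added for 20 min; luciferin light read as relative luminescence units.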
# [2] = biological target: Cytochrome P450 2C9 (Homo sapiens) (UniProt P11712); assay: Cytochrome P450 family 2 subfamily C member 9 (CYP2C9) small molecule antagonists: luciferase biochemical (cell-free) qHTS assay (AID 1645842; active means well fitted curve in the direction sought with a large enough effect in the repeat runs; an effect the other way counts as inactive or inconclusive; further: nearly all actives have a fitted effect of over 55% in size; further: potency means the concentration at half of the fitted maximal effect; on activity change, negative = inhibition: series mostly up to about 57 µM)
# Chain of Cytochrome P450 2C9 (Homo sapiens) (P11712 whole entry, looked up): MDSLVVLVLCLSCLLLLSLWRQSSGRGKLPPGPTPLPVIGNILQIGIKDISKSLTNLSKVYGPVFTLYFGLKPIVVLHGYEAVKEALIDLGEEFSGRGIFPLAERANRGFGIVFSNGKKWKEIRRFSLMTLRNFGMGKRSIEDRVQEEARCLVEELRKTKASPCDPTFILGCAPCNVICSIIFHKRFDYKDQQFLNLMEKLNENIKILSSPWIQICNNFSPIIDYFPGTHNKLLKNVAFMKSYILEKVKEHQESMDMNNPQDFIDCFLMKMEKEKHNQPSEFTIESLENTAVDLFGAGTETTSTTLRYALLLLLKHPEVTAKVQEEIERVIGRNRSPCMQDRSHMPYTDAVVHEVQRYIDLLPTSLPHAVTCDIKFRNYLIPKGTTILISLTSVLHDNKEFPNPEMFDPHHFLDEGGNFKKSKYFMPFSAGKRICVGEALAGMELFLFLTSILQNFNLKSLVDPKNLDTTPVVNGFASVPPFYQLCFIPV
# Method in brief: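 Luminescence, after 20 min with luciferin detection reagent, reflected CYP2C9 turnover during a 1 h NADPH-driven reaction at 37C. Enzyme-substrate mix contained 0.4% bovine serum albumin and was preincubated with compound 10 min at room temperature.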
# [3] = Primary qHTS for inhibitors of nuclear receptor binding SET domain protein 2 (NSD2) in an isogenic RCH-ACV NSD2 p.E1099K mutant (9B) (AID 1645876); further: nearly all actives have a fitted effect of over 70% in size; further: potency means the concentration at half of the fitted maximal effect
# [4] = Primary qHTS for inhibitors of nuclear receptor binding SET domain protein 2 (NSD2) in an RCH-ACV wild type WT cells (2C) (AID 1645877); further: nearly all actives have a fitted effect of over 70% in size; further: potency means the concentration at half of the fitted maximal effect
# [5] = biological target: Calcium and integrin-binding protein 1 (Homo sapiens) (UniProt Q99828); assay: Primary qHTS for Identification of Calcium Integrin Binding Protein 1 (CIB1) Competitor (AID 1508620);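 further: GST tagged CIB1 binding a fluorescein labelled alphaIIb integrin peptide tracer; top concentration of the series differs between compounds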
# Chain of Calcium and integrin-binding protein 1 (Homo sapiens) (Q99828 whole entry, looked up): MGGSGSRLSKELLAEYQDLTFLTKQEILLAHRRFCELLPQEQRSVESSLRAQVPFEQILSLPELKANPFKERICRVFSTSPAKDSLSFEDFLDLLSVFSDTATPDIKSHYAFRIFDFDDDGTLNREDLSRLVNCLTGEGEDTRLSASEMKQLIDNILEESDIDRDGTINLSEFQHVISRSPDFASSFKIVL
# Method in brief: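 Fluorescence polarization competition: GST-tagged CIB1 (1 uM final) preincubated with compound 15 min at room temperature, then FITC-labelled alphaIIb peptide (100 nM final) added. After 15 min at room temperature, polarization read at Ex 480/Em 540.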
# [6] = biological target: Catechol O-methyltransferase (Homo sapiens) (UniProt P21964); assay: Confirmatory Screen for Target Class Profiling of Small Molecule Inhibitors of Methyltransferases (AID 1745852); conditions: MTase-Glo luminescence, SAH detection, recombinant enzyme; measured here: COMT max response; stronger effect = lower value
# Chain of Catechol O-methyltransferase (Homo sapiens) (P21964 whole entry, looked up): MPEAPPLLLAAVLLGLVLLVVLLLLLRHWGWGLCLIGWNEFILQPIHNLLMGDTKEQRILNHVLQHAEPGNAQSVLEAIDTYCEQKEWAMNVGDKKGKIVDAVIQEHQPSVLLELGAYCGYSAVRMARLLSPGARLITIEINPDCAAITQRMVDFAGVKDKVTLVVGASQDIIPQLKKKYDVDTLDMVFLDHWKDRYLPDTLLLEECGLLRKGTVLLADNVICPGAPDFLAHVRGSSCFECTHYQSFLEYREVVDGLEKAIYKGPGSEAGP
structure (smiles),measurement,setting,value
O=C(O)C1CN(Cc2ccc(-c3nc4cc(Cc5ccccc5F)ccc4s3)c(F)c2)C1,"activity change, negative = inhibition",[1],8.94% [at 11.5 µM] (inactive)
same,"activity change, negative = inhibition",[2],-11.3% [at 11.5 µM] (inactive)
same,"activity change, negative = viability loss",[3],0.892% [at 9.23 µM] (inactive)
same,"activity change, negative = cell killing",[4],2.02% [at 9.23 µM] (inactive)
CC(CCC1(O)OC2CC3C4CCC5CC(O[C@@H]6O[C@H](CO)[C@@H](O)[C@H](O)[C@H]6O[C@@H]6O[C@@H](C)[C@H](O)[C@@H](O)[C@H]6O)C(O)CC5(C)C4CCC3(C)C2C1C)CO[C@@H]1O[C@H](CO)[C@@H](O)[C@H](O)[C@H]1O (some centres not stated),Potency,[5],inactive
same,"activity change, negative = cell killing",[4],-13.5% [at 9.23 µM] (inactive)
C=C1CCC2C(C(C)(C)O)CCC2(C)CC(O)C(=C)CCC1O (configuration not stated),Potency,[5],inactive
same,Potency,[4],10.1 µM (active)
Nc1nccn2c(C3CCC(C(=O)O)CC3)nc(-c3cc4cccc(Cl)c4[nH]3)c12 (configuration not stated),Potency,[1],inactive
same,Potency,[3],1.29 µM (active) and 3.72 µM (active)
same,Potency,[4],1.15 µM (active) and 4.17 µM (active)
C/C=C/c1ccc2c(c1)[C@@H](C)[C@H](c1ccc(O)cc1)O2,Potency,[5],inactive
same,activity,[6],-8.28%
N[C@H]1Cc2ccccc2N(O)C1=O,Potency,[5],inactive
same,Potency,[4],12.9 µM (active)
C[C@@H]1O[C@@H](O[C@H]2[C@H](O)[C@@H](O)[C@H](O[C@H]3[C@H](O[C@H]4CC[C@@]5(C)C(=CC[C@@H]6C5CC[C@]5(C)[C@@H]7[C@H](C[C@@H]65)O[C@]5(CC[C@@](C)(CO[C@@H]6O[C@H](CO)[C@@H](O)[C@H](O)[C@H]6O)O5)[C@H]7C)C4)O[C@H](CO)[C@@H](O)[C@@H]3O)O[C@@H]2CO)[C@H](O)[C@H](O)[C@H]1O (some centres not stated),Potency,[5],inactive
same,Potency,[4],2.18 µM (active)
CC/C=C/CC1=C(CCCCC(CCC(=O)O)OC(C)=O)CCC1=O (configuration not stated),Potency,[5],inactive
same,Potency,[4],12.7 µM (active)
C=C(C(=O)O)C1CC(O)C2(C)CCCC(=C)C2C1 (configuration not stated),Potency,[5],inactive
same,Potency,[3],inactive
same,activity,[6],-51%
CCC[C@@H]1O[C@@H]2C[C@H]3[C@@H]4CCC5=CC(=O)C=C[C@]5(C)[C@H]4[C@@H](O)C[C@]3(C)[C@]2(C(=O)CO)O1,Potency,[5],inactive
same,Potency,[4],0.0058 µM (active)
CC(C)=C/C=C\[C@H](C)[C@H]1CC[C@]2(C)C[C@@H]3C(C)=CC(=O)C3/C(CO)=C\C[C@@H]12 (some centres not stated),Potency,[5],inactive
same,Potency,[4],11.3 µM (active)
CC1=C(C(=O)OCc2ccccc2)C(c2ccc(-c3ccccc3)cc2)NC(=O)N1CCCCCC(=O)O (configuration not stated),Potency,[5],inactive
same,Potency,[3],inactive
same,activity,[6],-3.43%
COC(=O)C1(C)CCC2(C(=O)O)CCC3(C)C(=CCC4C5(C)CC(O)C(OC6OCC(O)C(O)C6O)C(C)(CO)C5CCC43C)C2C1 (configuration not stated),Potency,[5],inactive
same,Potency,[4],inactive
C=C1C(=O)OC2CC3(C)C(CC12)C(C)=CC(O)C3OC(C)=O (configuration not stated),Potency,[5],inactive
same,activity,[6],-65.4%
Cc1ccccc1NC(=O)Nc1ccc(CC(=O)N(C)[C@@H](CC(C)C)C(=O)NCC[C@H](NC(=O)[C@@H]2CCCN2S(=O)(=O)c2cc(Cl)cc(Cl)c2)C(=O)O)cc1,Potency,[1],inactive
same,Potency,[3],inactive
same,Potency,[4],inactive
CC(=O)O[C@]1(C(C)=O)CC[C@H]2[C@@H]3C[C@H](C)C4=CC(=O)C=C[C@]4(C)[C@@]3(F)[C@@H](O)C[C@@]21C,Potency,[5],inactive
same,Potency,[4],0.0129 µM (active)
Cc1cc(C(N)=O)ccc1-n1c(CCC(=O)O)ccc1-c1ccc(-n2ccnc2)cc1,Potency,[1],0.952 µM (active)
same,Potency,[2],3.38 µM (active)
same,Potency,[3],inactive
same,Potency,[4],inactive
C[C@@H]1O[C@@H](O[C@H]2[C@H](O[C@H]3CC[C@@]4(C)C(CC[C@]5(C)C4C=C[C@]46OC[C@@]7(CCC(C)(C)C[C@H]74)[C@@H](O)C[C@]65C)[C@]3(C)CO)O[C@H](CO)[C@@H](O)[C@@H]2O[C@@H]2O[C@H](CO)[C@@H](O[C@@H]3O[C@@H](C)[C@H](O)[C@@H](O)[C@H]3O)[C@H](O)[C@H]2O)[C@H](O)[C@H](O)[C@H]1O (some centres not stated),Potency,[5],inactive
same,Potency,[4],3.88 µM (active)
O=C(/C=C/c1ccccc1)OC[C@]12O[C@H]1[C@@H](O)[C@@H]1C=CO[C@@H](O[C@@H]3O[C@H](CO)[C@@H](O)[C@H](O)[C@H]3O)[C@@H]12,Potency,[5],inactive
same,Potency,[3],inactive
same,Potency,[4],inactive
same,activity,[6],-55.2%
CCOC(=O)CCN(C(=O)c1ccc2c(c1)nc(CNc1ccc(C(=N)N)cc1)n2C)c1ccccn1,Potency,[1],inactive
same,Potency,[3],inactive
same,Potency,[4],inactive
same,activity,[6],-3.92%
COc1ccc(CCC(=O)c2c(O)cc(O)cc2O[C@@H]2O[C@H](CO)[C@@H](O)[C@H](O)[C@H]2O)cc1,Potency,[5],inactive
same,Potency,[4],8.93 µM (active)
COc1cc2c(cc1OC)N1C(=O)C[C@]34C=CCN5CC[C@@H]2[C@@H](CC3)[C@]514,Potency,[5],inactive
same,Potency,[3],inactive
same,activity,[6],-18.8%
COc1cc2c(cc1OC)-c1[nH]nc(Nc3cccc(F)c3)c1C2,Potency,[1],21.3 µM (active)
same,Potency,[3],91.6 nM (active)
same,Potency,[4],0.0578 µM (active)
C=C1C(=O)O[C@@H]2C[C@H](C)[C@@]3(O)C=C(C(C)=O)[C@]4(CC3C[C@H]12)C(=O)O[C@H]1C[C@@H](C)C(CCC(C)=O)=CC[C@H]14 (some centres not stated),Potency,[5],inactive
same,Potency,[4],8.93 µM (active)
